{"source": "the antibiotic and cytotoxicity screens of Wong et al. (2023)", "note": "Hit rate of the full screen: of about 39,000 compounds, about 1,500 (3.8%) were called active. This is one part of a sample in which actives are shown more often than they occur."}
{"test_system": "HSkMC (human skeletal muscle cells)", "assay": "cytotoxicity call (relative viability < 0.9)", "details": "10 µM"}
{"compound": "Cc1ccc(Oc2ccc(CN)cc2)cc1", "cytotoxicity call": "inactive"}
{"compound": "COCC#Cc1cnc2c(c1)C(=O)N([C@@H](C)CO)C[C@@H](C)[C@@H](CN(C)C(C)=O)O2", "cytotoxicity call": "inactive"}
{"compound": "C[C@H]1CN([C@@H](C)CO)C(=O)Cc2cc(NC(=O)Nc3ccc(C(F)(F)F)cc3)ccc2O[C@@H]1CN(C)Cc1ccc(Cl)c(Cl)c1", "cytotoxicity call": "inactive"}
{"compound": "Cc1ccc(S(=O)(=O)Nc2ccc3c(c2)CC(=O)N([C@H](C)CO)C[C@H](C)[C@H](CN(C)Cc2ccc(C(F)(F)F)cc2)O3)cc1", "cytotoxicity call": "active"}
{"compound": "C[C@@H]1CCCCO[C@@H](CN(C)C(=O)Cc2ccccc2)[C@@H](C)CN([C@@H](C)CO)C(=O)c2cc(NS(=O)(=O)c3ccc(F)cc3)ccc2O1", "cytotoxicity call": "inactive"}
{"compound": "O=C(N[C@H]1CC=CC[C@H](CC(=O)N(CCO)Cc2ccccc2)C(=O)NCC(c2ccccc2)OC1=O)OCC1c2ccccc2-c2ccccc21", "note": "(some centres not stated)", "cytotoxicity call": "inactive"}
{"compound": "C[C@H]1CCCCO[C@@H](CN(C)C(=O)Nc2ccc3c(c2)OCO3)[C@@H](C)CN([C@@H](C)CO)C(=O)c2cc(NC(=O)Cc3ccccc3)ccc2O1", "cytotoxicity call": "inactive"}
{"compound": "COc1ccccc1NC(=O)N(C)C[C@H]1OCc2ccccc2-c2c(n(C)c3ccccc23)C(=O)N([C@H](C)CO)C[C@H]1C", "cytotoxicity call": "inactive"}
{"compound": "CN1C(=O)c2cc(NC(=O)c3ccc(C(F)(F)F)cc3)ccc2OC[C@@H]2O[C@H](CC(=O)NC3Cc4ccccc4C3)CC[C@H]21", "cytotoxicity call": "inactive"}
{"compound": "COCC(=O)N(C)C[C@H]1Oc2cc(C#Cc3cccnc3)ccc2S(=O)(=O)N([C@H](C)CO)C[C@@H]1C", "cytotoxicity call": "inactive"}
{"compound": "C[C@H]1CCCCO[C@H](CN(C)Cc2ccccc2)[C@@H](C)CN([C@@H](C)CO)C(=O)c2cc(NC(=O)Nc3ccc(C(F)(F)F)cc3)ccc2O1", "cytotoxicity call": "active"}
{"compound": "C[C@@H]1CCCCO[C@@H](CN(C)C(=O)Nc2ccc(C(F)(F)F)cc2)[C@@H](C)CN([C@@H](C)CO)C(=O)c2cc(NC(=O)C3CCCCC3)ccc2O1", "cytotoxicity call": "inactive"}
{"compound": "C[C@@H]1CCCCO[C@@H](CN(C)S(=O)(=O)c2ccccc2)[C@H](C)CN([C@@H](C)CO)C(=O)c2cc(NC(=O)Nc3ccc(C(F)(F)F)cc3)ccc2O1", "cytotoxicity call": "inactive"}
{"compound": "CS(=O)(=O)Cc1nc2ccccc2oc1=O", "cytotoxicity call": "inactive"}
{"compound": "Cc1ccc(C(N)=S)c(=O)[nH]1", "cytotoxicity call": "inactive"}
{"compound": "NC(=O)[C@H]1[C@@H]2C(=O)O[C@@H](c3ccccc3)[C@@H](c3ccccc3)N2[C@@H](c2ccc(O)cc2)[C@]12C(=O)Nc1ccc(C#CC3(O)CCCCCC3)cc12", "cytotoxicity call": "inactive"}
{"compound": "COc1ccc2c3c([nH]c2c1)[C@@H](CO)N(C[C@]13CCN(CC1)Cc1ccc(cc1)F)C(=O)Nc1ccc(cc1)F", "cytotoxicity call": "active"}
{"compound": "COC(=O)CN1C(=O)COc2ccc(C)cc21", "cytotoxicity call": "inactive"}
{"compound": "Cc1cccc2c3c(ccc12)C1=C(C(=O)C3=O)C(C)CO1", "note": "(configuration not stated)", "cytotoxicity call": "inactive"}
{"compound": "C[n+]1c2cc(N)ccc2cc2ccc(N)cc21.[Cl-]", "cytotoxicity call": "inactive"}
{"compound": "C[C@H](CO)N1C[C@H](C)[C@H](CN(C)C(=O)NC2CCCCC2)Oc2c(NC(=O)Nc3cccc4ccccc34)cccc2C1=O", "cytotoxicity call": "active"}
{"compound": "CO[C@H]1/C=C\\C=C(/C)C(=O)NC2=CC(=O)C=C(C2=O)[C@H](OC)[C@@H](C)C[C@H](OC)[C@H](O)[C@@H](C)/C=C(\\C)[C@@H]1OC(N)=O", "cytotoxicity call": "inactive"}
{"compound": "COc1ccc(NC(=O)N(C)C[C@@H]2Oc3c(NS(C)(=O)=O)cccc3C(=O)N([C@@H](C)CO)C[C@H]2C)cc1", "cytotoxicity call": "inactive"}
{"compound": "Cc1noc(C)c1NC(=O)N(C)C[C@@H]1OCCCC[C@@H](C)Oc2ccc(NC(=O)NC3CCCCC3)cc2C(=O)N([C@@H](C)CO)C[C@H]1C", "cytotoxicity call": "inactive"}
{"compound": "O=C(C[C@@H]1CC[C@@H]2[C@H](COC[C@@H](O)CN2S(=O)(=O)c2ccccc2)O1)N[C@H]1CCN(Cc2ccccc2)C1", "cytotoxicity call": "inactive"}
{"compound": "CNC[C@@H]1Oc2ccc(NS(=O)(=O)c3cn(C)cn3)cc2C(=O)N([C@H](C)CO)C[C@H]1C", "cytotoxicity call": "inactive"}
{"compound": "Cc1ccc(S(=O)(=O)Nc2ccc3c(c2)C(=O)N([C@H](C)CO)C[C@@H](C)[C@H](CN(C)Cc2ccc(Cl)c(Cl)c2)O3)cc1", "cytotoxicity call": "active"}
{"compound": "CCC(=O)NC[C@H](Cc1ccc(OCCc2nc(-c3ccccc3)oc2C)cc1)N/C(C)=C\\C(=O)c1ccc(C(F)(F)F)cc1", "cytotoxicity call": "active"}
{"compound": "C[C@H](CO)N1C[C@H](C)[C@H](CN(C)CC2CCCCC2)OCCCC[C@H](C)Oc2ccc(NC(=O)Nc3ccc(C(F)(F)F)cc3)cc2C1=O", "cytotoxicity call": "active"}
{"compound": "Cc1ccc2sc(C(=O)O)cc2c1", "cytotoxicity call": "inactive"}
{"compound": "O=C(C[C@H]1C[C@@H]2c3cc(NS(=O)(=O)c4ccc(F)cc4)ccc3O[C@@H]2[C@H](CO)O1)NC1CCCCC1", "cytotoxicity call": "inactive"}
{"compound": "Cc1ccc(S(=O)(=O)N(C)C[C@@H]2Oc3ccc(NC(=O)CCCN(C)C)cc3C(=O)N([C@@H](C)CO)C[C@@H]2C)cc1", "cytotoxicity call": "inactive"}
{"compound": "C[C@@H]1CN([C@H](C)CO)C(=O)c2cc(NC(=O)Nc3cccc4ccccc34)ccc2O[C@@H](C)CCCCO[C@@H]1CN(C)CC1CCCCC1", "cytotoxicity call": "active"}
{"compound": "Cc1ccc(S(=O)(=O)N(C)C[C@H]2Oc3ccc(NS(=O)(=O)c4cccs4)cc3CC(=O)N([C@@H](C)CO)C[C@@H]2C)cc1", "cytotoxicity call": "inactive"}
{"compound": "CC(=O)OC1CC(C)(C)C(=C=C/C(C)=C/C=C/C(C)=C/C=C/C=C(C)/C=C/C=C(\\C)C(=O)CC23OC2(C)CC(O)CC3(C)C)C(C)(O)C1", "note": "(configuration not stated)", "cytotoxicity call": "inactive"}
{"compound": "CCCN(C)C[C@H]1OCCCC[C@H](C)Oc2ccc(NC(=O)Nc3ccc(C(F)(F)F)cc3)cc2C(=O)N([C@@H](C)CO)C[C@H]1C", "cytotoxicity call": "inactive"}
{"compound": "O=C(O)CNC(=O)[C@H]1COc2ccccc2O1", "cytotoxicity call": "inactive"}
{"compound": "COC(=O)C[C@H]1CC[C@H](N)[C@@H](CO)O1", "cytotoxicity call": "inactive"}
{"compound": "O=C1c2c(O)ccc(O)c2C(=O)c2c(NCCNCCO)ccc(NCCNCCO)c21", "cytotoxicity call": "active"}
{"compound": "C[C@H]1CN([C@@H](C)CO)C(=O)c2cccc(NC(=O)Nc3ccc(C(F)(F)F)cc3)c2O[C@@H]1CN(C)Cc1ccc(Oc2ccccc2)cc1", "cytotoxicity call": "inactive"}
{"compound": "CC(C)NC(=O)Nc1ccc2c(c1)C(=O)N([C@H](C)CO)C[C@H](C)[C@@H](CN(C)S(=O)(=O)c1ccccc1)O2", "cytotoxicity call": "inactive"}
{"compound": "Cc1noc(C)c1NC(=O)N(C)C[C@H]1OCCCC[C@@H](C)Oc2ccc(NS(=O)(=O)c3cccs3)cc2C(=O)N([C@@H](C)CO)C[C@H]1C", "cytotoxicity call": "inactive"}
{"compound": "C[C@@H]1CCCCO[C@H](CN(C)Cc2ccc(Cl)c(Cl)c2)[C@@H](C)CN([C@@H](C)CO)C(=O)c2cc(NS(=O)(=O)c3cn(C)cn3)ccc2O1", "cytotoxicity call": "inactive"}
{"compound": "C[C@@H]1CN([C@H](C)CO)C(=O)c2cc(NC(=O)Nc3ccc(F)cc3)ccc2O[C@@H](C)CCCCO[C@H]1CN(C)Cc1ccc(C(F)(F)F)cc1", "cytotoxicity call": "active"}
{"compound": "CO[C@@H]1CN(C)C(=O)c2cc(NC(=O)NC3CCCCC3)ccc2OC[C@H](C)N(CCc2ccccc2)C[C@H]1C", "cytotoxicity call": "inactive"}
{"compound": "C[C@H]1CCCCO[C@H](CN(C)C(=O)Nc2ccc3c(c2)OCO3)[C@@H](C)CN([C@@H](C)CO)C(=O)c2cc(NC(=O)CCC(F)(F)F)ccc2O1", "cytotoxicity call": "inactive"}
{"compound": "C=CCN(C(=O)[C@H]1N(CCOCCO)C(=O)[C@H]2[C@H](C(=O)O)[C@@H]3C=C[C@@]21O3)c1ccc(OC)cc1", "cytotoxicity call": "inactive"}
{"compound": "COc1ccc(S(=O)(=O)Nc2ccc3c(c2)C(=O)N([C@@H](C)CO)C[C@H](C)[C@@H](CN(C)C(=O)c2ccccc2)OCCCC[C@H](C)O3)cc1", "cytotoxicity call": "inactive"}
{"compound": "COc1ccc(S(=O)(=O)Nc2ccc3c(c2)C(=O)N([C@H](C)CO)C[C@@H](C)[C@H](CN(C)Cc2ccc(Cl)c(Cl)c2)OCCCC[C@@H](C)O3)cc1", "cytotoxicity call": "inactive"}
{"compound": "C[C@@H]1CN([C@H](C)CO)C(=O)c2cc(NC(=O)Nc3cccc4ccccc34)ccc2O[C@@H](C)CCCCO[C@@H]1CN(C)S(=O)(=O)c1ccc(F)cc1", "cytotoxicity call": "inactive"}
{"compound": "C[C@@H]1CN([C@@H](C)CO)S(=O)(=O)c2ccc(-c3cncnc3)cc2O[C@H]1CN(C)C(=O)c1ccc2c(c1)OCO2", "cytotoxicity call": "inactive"}
{"compound": "CCC(=O)Nc1ccc2c(c1)OC[C@@H](C)N(C(=O)CN1CCOCC1)C[C@H](C)[C@H](OC)CN(C)C2=O", "cytotoxicity call": "inactive"}
{"compound": "C[C@@H]1CN([C@H](C)CO)C(=O)c2cc(NC(=O)Nc3cccc4ccccc34)ccc2O[C@H]1CN(C)C(=O)Nc1cccc2ccccc12", "cytotoxicity call": "inactive"}
{"compound": "CC(C)(C)c1cccc(N)c1", "cytotoxicity call": "inactive"}
{"compound": "CC(C)NC(=O)Nc1cccc2c1O[C@H](CN(C)Cc1ccc(-c3ccccc3)cc1)[C@H](C)CN([C@@H](C)CO)C2=O", "cytotoxicity call": "inactive"}
{"compound": "C[C@@H]1CN([C@H](C)CO)C(=O)c2cc(N(C)C)ccc2O[C@@H](C)CCCCO[C@H]1CN(C)Cc1ccc(C(=O)Nc2ccccc2N)cc1", "cytotoxicity call": "inactive"}
{"compound": "C[C@@H]1CN([C@H](C)CO)C(=O)c2cc(NC(=O)Nc3ccc(F)cc3)ccc2O[C@@H]1CN(C)Cc1ccc(Oc2ccccc2)cc1", "cytotoxicity call": "active"}
{"compound": "C[C@@H]1CN([C@@H](C)CO)C(=O)Cc2cc(NC(=O)Nc3ccc(C(F)(F)F)cc3)ccc2O[C@H]1CN(C)Cc1ccc(Cl)c(Cl)c1", "cytotoxicity call": "active"}
{"compound": "COc1ccc(S(=O)(=O)N(C)C[C@@H]2OCCCC[C@@H](C)Oc3ccc(NC(=O)Nc4ccccc4)cc3C(=O)N([C@@H](C)CO)C[C@H]2C)cc1", "cytotoxicity call": "inactive"}
{"compound": "C[C@@H]1CN([C@H](C)CO)C(=O)CCCn2cc(nn2)CO[C@@H]1CN(C)S(=O)(=O)c1cccc(C#N)c1", "cytotoxicity call": "inactive"}
{"compound": "CC(=O)OC1C(=O)C2(C)C(O)CC3OCC3(OC(C)=O)C2C(OC(=O)c2ccccc2)C2(O)CC(OC(=O)C(O)C(NC(=O)c3ccccc3)c3ccccc3)C(C)=C1C2(C)C", "note": "(configuration not stated)", "cytotoxicity call": "inactive"}
{"compound": "C[C@@H]1CN([C@@H](C)CO)C(=O)c2cc(NC(=O)CCC(F)(F)F)ccc2O[C@@H](C)CCCCO[C@H]1CN(C)C(=O)C1CCCCC1", "cytotoxicity call": "inactive"}
